Our source for the morphology score and SARS-CoV-2 infection rate values is the supplement of paper PMC13380429.

Assay [1] concerns Vero E6 infected with SARS-CoV-2. Nature of the assay: morphology score (similarity to uninfected cells); higher = more like uninfected cells. To be noted: 24 h.
Assay [2] shares this test system. In words: SARS-CoV-2 infection rate relative to infected DMSO; higher = more infection, active = 60 or less. To be noted: 24 h.

Consider `CC1(C)S[C@@H]2[C@H](NC(=O)[C@H](NC(=O)N3CCNC3=O)c3ccccc3)C(=O)N2[C@H]1C(=O)O` [azlocillin] (10 µM), for which, in assay [1], the morphology score was -0.0252. In assay [2], the SARS-CoV-2 infection rate was 104% (inactive).

`O=C(/C=C/c1cccnc1)NCCCCC1CCN(C(=O)c2ccccc2)CC1` (0.833333 µM) displayed a morphology score in assay [1] of -0.0966. For the same molecule, in assay [2], the SARS-CoV-2 infection rate is 94% (inactive).

Take `CN1C[C@H](C(=O)N[C@]2(C)O[C@@]3(O)[C@@H]4CCCN4C(=O)[C@H](Cc4ccccc4)N3C2=O)C[C@@H]2c3cccc4[nH]cc(c34)C[C@H]21` [dihydroergotamine] (10 µM): the morphology score in assay [1] was -0.0107. Further, in assay [2], the SARS-CoV-2 infection rate is 104% (inactive).

With `Cc1cc(N)c2ccccc2[n+]1CCCCCCCCCC[n+]1c(C)cc(N)c2ccccc21` [dequalinium] (10 µM), the morphology score in assay [1] came out at 0.175. In assay [2], the SARS-CoV-2 infection rate was 94% (inactive).

For `COC(=O)CCC(=O)CN` [methyl-aminolevulinate] (10 µM), the morphology score in assay [1] turned out to be 0.118. In assay [2], the SARS-CoV-2 infection rate was 90% (inactive).

`C=C1C[C@@]2(O)O[C@@]3(C[C@H]2C(C)C)[C@@H](C)CC[C@@H]13` [curcumol] (10 µM) gave a morphology score in assay [1] of 0.157. Further, in assay [2], the SARS-CoV-2 infection rate is 106% (inactive).

The molecule `CCCCCCCCCCCCCCCC[N+](C)(C)CCN(Cc1ccc(OC)cc1)c1ncccn1` [thonzonium] (10 µM) gave a morphology score in assay [1] of -0.372. In assay [2], the SARS-CoV-2 infection rate is 122% (inactive).

In assay [1], `Cc1cc(CCCOc2c(C)cc(-c3noc(C(F)(F)F)n3)cc2C)on1` [pleconaril] (10 µM) displayed a morphology score of -0.0431. In addition, the SARS-CoV-2 infection rate in assay [2] was 108% (inactive).

For the molecule `O=C(c1ccc(F)c(F)c1Nc1ccc(I)cc1F)N1CC(O)([C@@H]2CCCCN2)C1` [cobimetinib] (0.833333 µM), the morphology score in assay [1] is -0.272. In addition, the SARS-CoV-2 infection rate in assay [2] is 116% (inactive).
